Source: PubChem BioAssay (NCATS)
Results filed as inconclusive are left out. A call without a number means that no potency is given here. Values without a mark were called inactive. Calls of active or inactive are those of the source. Calls follow the shape of the dose curve; as a rule, active = well fitted curve in the direction sought with a large enough effect; inconclusive = small, poorly fitted or top-dose-only effect, or another doubt; inactive = no such curve, though single readings can be large; an effect the other way counts as inactive or inconclusive.

Key:
Furin (Homo sapiens) = Furin (Homo sapiens) (UniProt P09958); experiment: Furin counterscreen qHTS for Zika virus inhibitors (AID 1347149); also: nearly all actives have a fitted effect of over 70% in size; also: potency is read from the fitted curve at half-maximal effect;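 as to activity change, negative = inhibition: purified recombinant full-length human furin enzyme at 5 nM; fluorescence gain from furin cutting a BOC-RVRR-AMC peptide substrate over 15 min; top concentration of the series differs between compounds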
Method in brief: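 Fluorogenic cleavage of BOC-RVRR-AMC (2 microM final, Km ~15 µM) was monitored (ex 340, em 450 nm) at 37C after 15 min RT preincubation of 5 nM furin with compounds in HEPES pH 7.0 buffer with CaCl2 and Triton X-100. Percent inhibition was fitted to a 4-parameter Hill curve.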

[1] = tested on: Zika virus NS2B-NS3 protease (linked construct); experiment: Confirmatory screen NINDS AMC qHTS for Zika virus inhibitors (AID 1347152); also: nearly all actives have a fitted effect of over 70% in size; also: potency is read from the fitted curve at half-maximal effect;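 as to activity change, negative = inhibition: AMC fluorescence gain from cleaved Bz-Nle-KRR-AMC substrate over 15 min; top concentration of the series differs between compounds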
Method in brief: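 Linked NS2B-NS3 protease, 1 nM, in 10 mM Tris-HCl pH 8.0, 0.01% Tween 20; compounds preincubated 15 min at room temperature. Nle-KRR-AMC 10 microM (Km 18.3 µM); 15-min fluorescence change (340/450 nm) fitted to 4-parameter Hill.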

[2] = tested on: Zika virus NS2B-NS3 protease (unlinked complex); experiment: Confirmatory screen GU AMC qHTS for Zika virus inhibitors (AID 1347153); also: nearly all actives have a fitted effect of over 70% in size
Method in brief: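 Unlinked NS2B-NS3 complex (25 nM) in 10 mM Tris-HCl pH 8.0, 0.01% Tween 20 preincubated 15 min with compound, then 10 microM Bz-Nle-KRR-AMC (Km 18.3 µM). Fluorescence change over 15 min, normalized, Hill-fitted.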

[3] = Tertiary RLuc qRT-PCR qHTS assay for Zika virus inhibitors (AID 1347169); also: top concentration of the series differs between compounds; nearly all actives have a fitted effect of over 55% in size
Method in brief: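 Vero cells (1,000/well) infected with recombinant ZIKV-RLuc (Cambodian) at MOI 1-2 after compound addition, 48-72 hrs at 37 degrees C. Live-cell Renilla luciferase substrate added; luminescence read after 1-1.5 hrs.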

[4] = Confirmatory screen GU Rhodamine qHTS for Zika virus inhibitors qHTS (AID 1347157); also: nearly all actives have a fitted effect of over 70% in size; also: potency is read from the fitted curve at half-maximal effect
Method in brief: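 Compounds, tested up to 114 microM, were incubated for 15 minutes with 25 nM unlinked NS2B-NS3 protease at pH 8.0. Cleavage of 1.5 microM Rhodamine110 substrate was then followed by fluorescence for 15 minutes.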

[5] = tested on: Zika virus NS2B-NS3 protease; experiment: Primary screen GU AMC qHTS for Zika virus inhibitors (AID 1347154); also: nearly all actives have a fitted effect of over 70% in size; also: potency is read from the fitted curve at half-maximal effect
Method in brief: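 Unlinked Zika NS2B hydrophilic domain–NS3 protease complex at 25 nM in 10 mM Tris-HCl pH 8.0, 0.01% Tween 20, with an AMC peptide substrate. Fluorescence change (340/450 nm) over 15 min at room temperature, normalized to controls, fitted to 4-parameter Hill.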

[6] = Vero cells viability qHTS for Zika virus inhibitors (AID 1347167)
Method in brief: (§1)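 Cells seeded at 2.5 x 10^5 cells/mL in DMEM with 4% FBS and attached overnight at 37 degrees C, then exposed to compound for 24 to 48 hours. Viability read as ATP content by CellTiter Glo luminescence.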

[7] = Primary qHTS for small molecule stabilizers of the endoplasmic reticulum resident proteome: Secreted ER Calcium Modulated Protein (SERCaMP) assay (AID 1508630)
Method in brief: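 GLuc-SERCaMP-expressing SH-SY5Y cells, pretreated 16 h with compound, are challenged with thapsigargin to empty ER calcium stores; after 4 h, coelenterazine is added directly to the medium and luminescence is imaged.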

[8] = Confirmatory screen NINDS Rhodamine qHTS for Zika virus inhibitors (AID 1347161); also: nearly all actives have a fitted effect of over 60% in size; also: potency is read from the fitted curve at half-maximal effect;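 as to activity change, negative = inhibition: purified Zika NS2B-NS3 protease with linked NS2B cofactor domain and Rhodamine110 peptide substrate; series mostly up to about 110 µM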
Method in brief: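 Rhodamine110-peptide cleavage (1.5 µM substrate) by 25 nM linked NS2B-NS3 enzyme at pH 8.0 (Tris, Tween 20), after 15 min RT preincubation with compounds; 15-min fluorescence change normalized to controls and Hill-fitted.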

[9] = HepG2 cells viability qHTS for Zika virus inhibitors (AID 1347168)
Method in brief: as §1

[10] = ZIKV-mCherry secondary qHTS for Zika virus inhibitors (AID 1347158); also: top concentration of the series differs between compounds
Method in brief: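 Vero cells (5,000/well) were given compound, then infected with ZIKV-mCherry at MOI 1 for 48–72 h at 37 °C. After PFA fixation and Hoechst staining, imaging gave percent mCherry-positive cells. The positivity threshold was RFU above 450, 3 SD over negative controls.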

[11] = tested on: Zika virus NS2B-NS3 protease (linked construct); experiment: 384 well plate NINDS Rhodamine confirmatory qHTS for Zika virus inhibitors (AID 1347164);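 also: fluorescence from protease cleavage of Ac-LKRR-rhodamine 110 substrate; nearly all actives have a fitted effect of over 65% in size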; also: potency is read from the fitted curve at half-maximal effect; as to activity change, negative = inhibition: top concentration of the series differs between compounds
Method in brief: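 Linked NS2B-NS3 protease (final 5, 30 or 60 nM) preincubated ~15 minutes with compounds, then 10 microM Ac-LKRR-Rhodamine 110 added. Fluorescence (485/538 nm) read after 25 minutes at room temperature, normalized to no-enzyme and no-inhibitor controls.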

[12] = tested on: Zika virus NS2B-NS3 protease (linked); experiment: 384 well plate NINDS AMC confirmatory qHTS for Zika virus inhibitors (AID 1347163); also: potency is read from the fitted curve at half-maximal effect; nearly all actives have a fitted effect of over 50% in size
Method in brief: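 Linked NS2B-NS3 protease (final 5 nM, 30 nM or 60 nM) was preincubated with compounds (final up to 1 mM) for ~15 minutes. Ac-VKTGKR-AMC substrate (final 30 microM) then reacted for 25 minutes at room temperature in the dark. Fluorescence (ex 355/em 460 nm) was normalized to no-enzyme and no-inhibitor controls.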

Sequence of Furin (Homo sapiens) (P09958 whole entry, looked up): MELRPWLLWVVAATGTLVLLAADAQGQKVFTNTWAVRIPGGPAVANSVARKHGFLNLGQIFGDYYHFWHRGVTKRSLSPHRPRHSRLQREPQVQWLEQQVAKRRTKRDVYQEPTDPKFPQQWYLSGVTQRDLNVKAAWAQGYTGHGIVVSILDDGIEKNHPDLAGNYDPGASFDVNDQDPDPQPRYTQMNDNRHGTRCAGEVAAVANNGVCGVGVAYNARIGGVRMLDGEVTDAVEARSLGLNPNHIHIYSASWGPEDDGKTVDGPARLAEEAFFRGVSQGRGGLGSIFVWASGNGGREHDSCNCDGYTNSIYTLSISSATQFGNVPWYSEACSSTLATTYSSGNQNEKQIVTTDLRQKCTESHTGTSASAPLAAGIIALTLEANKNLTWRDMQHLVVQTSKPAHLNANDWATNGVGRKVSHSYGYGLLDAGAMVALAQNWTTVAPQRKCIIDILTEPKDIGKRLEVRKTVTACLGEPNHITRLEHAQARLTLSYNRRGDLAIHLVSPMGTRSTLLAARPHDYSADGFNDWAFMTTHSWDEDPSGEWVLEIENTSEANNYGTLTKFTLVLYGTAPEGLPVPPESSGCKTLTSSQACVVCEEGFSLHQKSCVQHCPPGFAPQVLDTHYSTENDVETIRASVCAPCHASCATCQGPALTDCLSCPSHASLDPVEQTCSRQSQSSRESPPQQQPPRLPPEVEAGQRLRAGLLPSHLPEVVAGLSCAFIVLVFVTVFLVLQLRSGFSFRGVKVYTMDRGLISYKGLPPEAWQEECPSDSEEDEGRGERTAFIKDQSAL

With `N#C/C(=C\c1ccc(Br)cc1)c1nc(-c2cc3cc(Br)ccc3oc2=O)cs1` the Potency (Furin (Homo sapiens)) was “inactive”, the Potency [1] was “inactive” and the Potency [2] was “inactive”. For the same compound, the Potency [3] was “inactive”.

For `Cc1ccc(NC(=O)CSc2ncccc2C(=O)Oc2ccccc2Cl)cc1Cl`, the Potency (Furin (Homo sapiens)) was “inactive” and the Potency [4] was “inactive”.

With `Cc1ccc2c(=O)c3ccccc3n(CCCN)c2c1C` the Potency (Furin (Homo sapiens)) was 24.1 µM (active), the Potency [2] was “inactive” and the Potency [5] was 21.2 µM (active). The Potency [6] was “inactive” and the Potency [7] was “inactive”.

For `COc1ccc(-c2nc3cc(F)ccc3s2)cc1OC`, the Potency (Furin (Homo sapiens)) was 3.43 µM (active), the activity, negative = inhibition [2] was -4.14% [at 5.51 µM] and the activity change, negative = inhibition [8] was -16.8% [at 12.7 µM]. The activity change, negative = cytotoxicity [6] was -2.06% [at 4.93 µM], the activity change, negative = cytotoxicity [9] was 0.919% [at 4.93 µM] and the Potency [3] was “inactive”.

In the case of `N#Cc1ccc(OCC2CN(Cc3c[nH]c4ccccc34)C(=O)c3c(ccnc3-c3ccc(OCC(=O)O)cc3)O2)cc1` (configuration not stated), the Potency (Furin (Homo sapiens)) is reported as “inactive”, the Potency [1] is reported as “inactive” and the Potency [10] is reported as “inactive”. For the same compound, the Potency [11] was 39.8 µM (active) and the Potency [3] was “inactive”.

In the case of `O=C(COC(=O)c1cccc(NC(=O)c2ccc(Br)cc2)c1)c1ccc(Br)cc1`, the Potency (Furin (Homo sapiens)) is reported as “inactive” and the Potency [4] is reported as “inactive”.

In the case of `Clc1ccc(-c2nn3c(COc4cccc(OCc5nnc6sc(-c7ccc(Cl)cc7)nn56)c4)nnc3s2)cc1`, the Potency (Furin (Homo sapiens)) is reported as “inactive”, the Potency [1] is reported as 50.1 µM (active) and the Potency [8] is reported as 20 µM (active). The Potency [12] was 12.6 µM (active) and the Potency [3] was “inactive”.

In the case of `N#CC(C#N)=C(N)/C(C#N)=C/c1cc(O)c(O)c(O)c1`, the Potency (Furin (Homo sapiens)) is reported as “inactive”, the Potency [5] is reported as “inactive” and the Potency [4] is reported as 44.7 µM (active). The Potency [10] was “inactive”, the Potency [8] was 31.6 µM (active) and the Potency [12] was 112 µM (active). For the same compound, the Potency [11] was “inactive” and the Potency [3] was “inactive”.
